Test [1] can be described thus: antimalarial activity against Dd2 strain (AID 2302;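 active = growth inhibition above 50% at the single 2 µM test dose, taken to imply half-maximal potency below 2 µM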;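 note: 0% = DMSO untreated growth and 100% = chloroquine plus artemisinin killed control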). Conditions: P. falciparum Dd2 in RBCs, LDH growth readout, 72 h; at 2 µM; active compounds read high.
A short description of test [2]: HepG2 cytotoxicity, primary screen, cytotoxicity control for P. falciparum antimalarial project, cell-based, ATP luminescence (AID 2303;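 active = inhibition above 50%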;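 note: 0% = DMSO wells and 100% = digitonin-killed cells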). Conditions: HepG2 viability, 24-48 h, at 10 µM, active compounds read high.
Test [3] addresses L-lactate dehydrogenase (Plasmodium falciparum (isolate CDC / Honduras)) (UniProt Q27743). The test is described as follows: PfLDH activity inhibition – cell lysate, 3D7 strain, counter-screen for P. falciparum growth inhibition project (AID 2304).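 Note: 0% = vehicle and 100% = reference inhibitor.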 Conditions: P. falciparum 3D7 crude extract, LDH APAD/NBT absorbance; at 2 µM; active compounds read high. A general note: The purpose of a counterscreen is to sort out artefacts and off-target activity.

The nature of test [4]: inhibition of 3D7 malaria parasite growth – strain 3D7 (AID 2306).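 Note: 0% = DMSO wells and 100% = chloroquine plus artemisinin control wells.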 Conditions: P. falciparum 3D7 erythrocytic growth, LDH absorbance, 72 h; at 2 µM; active compounds read high.
Test [5] concerns the target Calcium-dependent protein kinase 1 (Plasmodium falciparum (isolate 3D7)) (UniProt P62344). The test is described as follows: PfCDPK1 kinase inhibitors, biochemical, TCAMS library (AID 1159585; cut-off not given, nearly all actives have IC50 up to about 0.98 µM;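 note: inhibitors leave more ATP so luminescence rises with inhibition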). Conditions: recombinant PfCDPK1, Kinase-Glo ATP depletion luminescence. For orientation: In Kinase-Glo more light means more ATP remaining.
The target of test [6] is Plasmodium falciparum protein kinase 6 (PK6, PF3D7_1337100) (UniProt Q8IDW1). The test is described as follows: PfPK6 kinase inhibitors, biochemical, TCAMS library (AID 1159586). Conditions: recombinant PfPK6, Kinase-Glo ATP depletion luminescence.
Sequence of Plasmodium falciparum protein kinase 6 (PK6, PF3D7_1337100) (Q8IDW1 1-305): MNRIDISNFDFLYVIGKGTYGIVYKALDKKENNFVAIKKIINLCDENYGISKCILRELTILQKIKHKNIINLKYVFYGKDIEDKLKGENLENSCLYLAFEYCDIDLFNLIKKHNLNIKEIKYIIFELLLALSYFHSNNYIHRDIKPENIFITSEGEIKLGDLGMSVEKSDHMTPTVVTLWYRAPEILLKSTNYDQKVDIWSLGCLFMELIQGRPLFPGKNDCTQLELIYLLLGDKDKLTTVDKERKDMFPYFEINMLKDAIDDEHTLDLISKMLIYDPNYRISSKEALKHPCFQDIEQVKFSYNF
The target of test [7] is Protein kinase 7 (PK7), Plasmodium falciparum 3D7 (PF3D7_0213400) (UniProt Q7YTF7). Put plainly: inhibition of Plasmodium PK7 catalytic activity – biochemical, TCAMS antimalarial set, Kinase-Glo luminescence (AID 1159587). Conditions: recombinant PfPK7, Kinase-Glo ATP depletion luminescence.
Sequence of Protein kinase 7 (PK7), Plasmodium falciparum 3D7 (PF3D7_0213400) (Q7YTF7 1-343): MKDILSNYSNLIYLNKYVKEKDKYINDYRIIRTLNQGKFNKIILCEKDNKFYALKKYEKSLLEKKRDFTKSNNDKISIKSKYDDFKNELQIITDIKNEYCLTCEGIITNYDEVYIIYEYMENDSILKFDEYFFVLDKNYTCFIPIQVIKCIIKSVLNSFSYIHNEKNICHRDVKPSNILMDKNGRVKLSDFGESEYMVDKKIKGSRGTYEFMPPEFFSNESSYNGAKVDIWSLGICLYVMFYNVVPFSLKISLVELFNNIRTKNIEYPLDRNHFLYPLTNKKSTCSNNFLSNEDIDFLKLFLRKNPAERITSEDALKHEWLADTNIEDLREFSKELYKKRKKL
Test [8] concerns the target Calcium-dependent protein kinase 4 (Plasmodium falciparum (isolate 3D7)) (UniProt Q8IBS5). Put plainly: PfCDPK4 kinase inhibitors, biochemical, TCAMS library (AID 1159588; cut-off not given, nearly all actives have IC50 up to about 0.91 µM). Conditions: recombinant PfCDPK4, Kinase-Glo ATP depletion luminescence.

Molecules are shown by their SMILES. A number with no mark means an inactive call. For some of these results: Potency and affinity values are given separately. The source made the active and inactive calls. Unless noted, the rule behind the calls is not given here.

Broadly, the inhibition is the drop in the measured response relative to a control, in per cent.

Sequence of L-lactate dehydrogenase (Plasmodium falciparum (isolate CDC / Honduras)) (Q27743 whole entry, looked up): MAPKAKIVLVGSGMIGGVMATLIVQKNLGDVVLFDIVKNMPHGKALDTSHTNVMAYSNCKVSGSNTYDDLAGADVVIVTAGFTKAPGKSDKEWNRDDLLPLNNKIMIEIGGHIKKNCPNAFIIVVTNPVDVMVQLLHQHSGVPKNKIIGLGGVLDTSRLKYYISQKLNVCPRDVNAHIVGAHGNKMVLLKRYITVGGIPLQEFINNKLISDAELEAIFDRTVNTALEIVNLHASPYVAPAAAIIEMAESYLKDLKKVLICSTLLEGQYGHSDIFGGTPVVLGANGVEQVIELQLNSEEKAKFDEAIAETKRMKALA
Sequence of Calcium-dependent protein kinase 4 (Plasmodium falciparum (isolate 3D7)) (Q8IBS5 whole entry, looked up): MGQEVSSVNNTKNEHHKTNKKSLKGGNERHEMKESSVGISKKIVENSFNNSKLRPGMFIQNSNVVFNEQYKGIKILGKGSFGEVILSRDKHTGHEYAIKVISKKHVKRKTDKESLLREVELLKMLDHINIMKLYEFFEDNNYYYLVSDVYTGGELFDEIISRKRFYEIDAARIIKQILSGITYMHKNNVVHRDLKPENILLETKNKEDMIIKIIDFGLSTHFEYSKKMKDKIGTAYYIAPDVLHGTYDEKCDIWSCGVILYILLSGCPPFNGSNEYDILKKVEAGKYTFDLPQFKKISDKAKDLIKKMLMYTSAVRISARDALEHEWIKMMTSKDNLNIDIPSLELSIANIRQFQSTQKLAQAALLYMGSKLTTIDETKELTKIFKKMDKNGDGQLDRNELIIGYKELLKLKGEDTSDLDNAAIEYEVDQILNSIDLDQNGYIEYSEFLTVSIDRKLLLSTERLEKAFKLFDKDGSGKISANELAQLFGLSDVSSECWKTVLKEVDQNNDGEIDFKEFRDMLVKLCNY
Sequence of Calcium-dependent protein kinase 1 (Plasmodium falciparum (isolate 3D7)) (P62344 whole entry, looked up): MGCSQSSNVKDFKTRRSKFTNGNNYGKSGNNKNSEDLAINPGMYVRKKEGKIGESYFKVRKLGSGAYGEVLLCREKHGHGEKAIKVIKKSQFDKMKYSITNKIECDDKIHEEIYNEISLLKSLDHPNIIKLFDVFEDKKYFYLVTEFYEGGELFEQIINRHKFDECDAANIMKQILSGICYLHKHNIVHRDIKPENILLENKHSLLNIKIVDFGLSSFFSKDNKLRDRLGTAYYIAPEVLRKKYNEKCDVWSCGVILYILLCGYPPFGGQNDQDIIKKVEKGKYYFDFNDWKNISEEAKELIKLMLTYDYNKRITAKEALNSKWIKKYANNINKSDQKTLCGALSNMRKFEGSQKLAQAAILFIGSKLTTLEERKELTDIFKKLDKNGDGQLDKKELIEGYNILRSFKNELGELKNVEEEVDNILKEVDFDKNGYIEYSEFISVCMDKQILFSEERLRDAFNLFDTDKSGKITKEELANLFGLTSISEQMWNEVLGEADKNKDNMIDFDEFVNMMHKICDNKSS

With `CO/C(=C\C=C\c1cc2cc(Cl)c(Cl)cc2[nH]1)C(=O)NCCCN1CCN(C2CCCCC2)CC1`, the results for the growth inhibition in test [1] and in test [4] were 97% (active) and 99% (active), respectively. The results for the inhibition in test [2] and in test [3] were 60% (active) and -3%, respectively. The result in test [5], in test [6], in test [7] and in test [8] was inactive.
`CC(NCC(O)Cn1c2ccccc2c2ccccc21)c1ccccc1` (stereo not given): the growth inhibition was 85% (active) in test [1] and 96% (active) in test [4]. In addition, the figures for the inhibition in test [2] and in test [3] were 37% and 9%, respectively. In addition, the result in test [5], in test [6], in test [7] and in test [8] was inactive.
As for `FC(F)(F)c1ccc2nc(-c3ccc(-c4ccc(CNCc5ccccc5)cc4)cc3)[nH]c2c1`, the growth inhibition in test [1] is 96% (active); in test [4], 101% (active). Besides, the inhibition in test [2] is 22%; in test [3] it was -5%. The outcome in test [5], in test [6], in test [7] and in test [8] was inactive.
On to `OC(CN1CCN(Cc2ccccc2)CC1)Cn1c(-c2ccccc2)c(-c2ccccc2)c2ccccc21` (stereo not given), for which the figures for the growth inhibition in test [1] and in test [4] were 97% (active) and 98% (active), respectively. Besides, the inhibition in test [2] and in test [3] was -3% each time. Further, the result in test [5], in test [6], in test [7] and in test [8] was inactive.
Turning to `COc1ccc(Nc2ncc3c(-c4cccc(NC(=O)Cc5ccc(F)cc5)c4)c[nH]c3n2)cc1OC`, the figures for the growth inhibition in test [1] and in test [4] were 90% (active) and 101% (active), respectively. In addition, the inhibition in test [2] is 21%; in test [3], 8%. Also, the result in test [5], in test [6], in test [7] and in test [8] was inactive.
Consider `c1cc(CNCCc2ccncc2)cc(-c2ccc(-c3nc4ccccc4[nH]3)cc2)c1`, for which the results for the growth inhibition in test [1] and in test [4] were 97% (active) and 99% (active), respectively. The results for the inhibition in test [2] and in test [3] were 28% and 5%, respectively. Besides, the outcome in test [5], in test [6], in test [7] and in test [8] was inactive.
`COc1ccc(Br)cc1/C=C/C(=O)Nc1ccc2c(c1)CCCN(C)C2`: the results for the growth inhibition in test [1] and in test [4] were 10% and 84% (active), respectively. For the same compound, the values for the inhibition in test [2] and in test [3] were 8% and 1%, respectively. Moreover, the outcome in test [5], in test [6], in test [7] and in test [8] was inactive.
On to `Cc1[nH]c(C)c(-c2ccc(S(=O)(=O)c3ccc(Cl)cc3)cc2)c(=O)c1Cl`, for which the growth inhibition in test [1] is 96% (active); in test [4], 98% (active). Moreover, the inhibition was -5% in test [2] and 9% in test [3]. Further, the outcome in test [5], in test [6], in test [7] and in test [8] was inactive.
Take `O=c1cc(-c2ccc3ccccc3c2)[nH]c2ccccc12`: the growth inhibition is 44% in test [1] and 81% (active) in test [4]. Moreover, the results for the inhibition in test [2] and in test [3] were 25% and -3%, respectively. Besides, the result in test [5], in test [6], in test [7] and in test [8] was inactive.
Take `Cc1ccc(CNC(=O)c2cc3c(=O)n4cccc(C)c4nc3n(CCN3CCOCC3)c2=N)cc1`: the growth inhibition was 21% in test [1] and 97% (active) in test [4]. In addition, the inhibition in test [2] was 31%; in test [3], -6%. Besides, the result in test [5], in test [6], in test [7] and in test [8] was inactive.
Turning to `COc1ccc(OCCCON)cc1`, the growth inhibition is -3% in test [1] and 98% (active) in test [4]. Besides, the inhibition in test [2] was 3%; in test [3], -1%. In addition, the result in test [5], in test [6], in test [7] and in test [8] was inactive.
As for `COc1ccccc1C1CCN(C2CCC(NC(=O)/C=C/c3cc(F)cc(C(F)(F)F)c3)CC2)CC1` (stereo not given), the growth inhibition in test [1] was 57% (active); in test [4], 98% (active). In addition, the inhibition in test [2] is 92% (active); in test [3], -1%. Further, the outcome in test [5], in test [6], in test [7] and in test [8] was inactive.
With `O=C(Cn1cnc2c(nnn2Cc2ccccc2F)c1=O)Nc1ccc2c(c1)OCCO2`, the growth inhibition is 1% in test [1] and 86% (active) in test [4]. The figures for the inhibition in test [2] and in test [3] were -6% and -2%, respectively. Besides, the outcome in test [5], in test [6], in test [7] and in test [8] was inactive.
For the compound `COc1ccccc1C(C)NCC(=O)Nc1cccc(C(=O)Nc2cccc(C(F)(F)F)c2)c1` (stereo not given), the values for the growth inhibition in test [1] and in test [4] were 39% and 91% (active), respectively. Besides, the values for the inhibition in test [2] and in test [3] were 34% and 5%, respectively. The outcome in test [5], in test [6], in test [7] and in test [8] was inactive.
In the case of `CN(CC(=O)Nc1cc(C(F)(F)F)ccc1-n1cncn1)Cc1ccc2ccccc2c1`, the growth inhibition in test [1] was 99% (active); in test [4], 98% (active). Also, the inhibition in test [2] was 18%; in test [3], 3%. Further, the outcome in test [5], in test [6], in test [7] and in test [8] was inactive.
For the compound `O=C1OC2(CN1CC1CCN(Cc3ccc(-n4ccnc4)cc3)C1)c1ccccc1-c1ccccc12` (stereo not given), the growth inhibition in test [1] was -5%; in test [4], 96% (active). For the same compound, the values for the inhibition in test [2] and in test [3] were 25% and -2%, respectively. Further, the result in test [5], in test [6], in test [7] and in test [8] was inactive.
For `CCN(CC)CCCNc1ncc2c(-c3ccc(NC(=O)Nc4cc(C(F)(F)F)ccc4F)cc3)nn(C)c2n1`, the growth inhibition was 74% (active) in test [1] and 99% (active) in test [4]. The inhibition was 81% (active) in test [2] and -3% in test [3]. Also, the outcome in test [5], in test [6], in test [7] and in test [8] was inactive.
On to `C#CCNCc1ccc(-c2ccc(-c3nc4ccc(C(F)(F)F)cc4[nH]3)s2)cc1`, for which the growth inhibition in test [1] was 28%; in test [4] it was 98% (active). For the same compound, the inhibition in test [2] was 37%; in test [3], 0%. The outcome in test [5], in test [6], in test [7] and in test [8] was inactive.
Take `O=S(=O)(c1ccc2ccccc2c1)N1CCCN(Cc2ccc(OCCCN3CCCCC3)cc2)CC1`: the growth inhibition was 11% in test [1] and 98% (active) in test [4]. Moreover, the inhibition is 43% in test [2] and -3% in test [3]. The result in test [5], in test [6], in test [7] and in test [8] was inactive.
As for `Cc1ccc2nc(C)cc(NN=Cc3cccc(F)c3)c2c1`, the growth inhibition in test [1] and in test [4] was 99% (active) in each case. In addition, the results for the inhibition in test [2] and in test [3] were 6% and -1%, respectively. Besides, the outcome in test [5], in test [6], in test [7] and in test [8] was inactive.

Values taken from PubChem BioAssay.
